The text below walks through data of PubChem BioAssay.

Assay [1] is described as follows: reducers of endogenous Her2 protein level, primary screen, SKBR3 breast tumor cells, AlphaScreen, ATP viability (AID 461;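 active means Her2 level under about 52% in both replicate screens, with viability over 70% of control, limit read from the data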;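 on Her2 level: lower value means less Her2 protein in the cells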;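 on viability: percent of carrier control wells set as 100% viability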). The settings on record: 18-24 h, measured here: SKBR3 viability, ATP luminescence, at 10 µM. In general terms: In Alpha technology, singlet oxygen from a donor bead excites a nearby acceptor bead.
The target of assay [2] is Receptor tyrosine-protein kinase erbB-2 (Homo sapiens) (UniProt P04626). The assay is described as above. The settings on record: 18-24 h, at 10 µM, stronger effect = lower value.
Receptor tyrosine-protein kinase erbB-2 (Homo sapiens), sequence (P04626 whole entry, looked up): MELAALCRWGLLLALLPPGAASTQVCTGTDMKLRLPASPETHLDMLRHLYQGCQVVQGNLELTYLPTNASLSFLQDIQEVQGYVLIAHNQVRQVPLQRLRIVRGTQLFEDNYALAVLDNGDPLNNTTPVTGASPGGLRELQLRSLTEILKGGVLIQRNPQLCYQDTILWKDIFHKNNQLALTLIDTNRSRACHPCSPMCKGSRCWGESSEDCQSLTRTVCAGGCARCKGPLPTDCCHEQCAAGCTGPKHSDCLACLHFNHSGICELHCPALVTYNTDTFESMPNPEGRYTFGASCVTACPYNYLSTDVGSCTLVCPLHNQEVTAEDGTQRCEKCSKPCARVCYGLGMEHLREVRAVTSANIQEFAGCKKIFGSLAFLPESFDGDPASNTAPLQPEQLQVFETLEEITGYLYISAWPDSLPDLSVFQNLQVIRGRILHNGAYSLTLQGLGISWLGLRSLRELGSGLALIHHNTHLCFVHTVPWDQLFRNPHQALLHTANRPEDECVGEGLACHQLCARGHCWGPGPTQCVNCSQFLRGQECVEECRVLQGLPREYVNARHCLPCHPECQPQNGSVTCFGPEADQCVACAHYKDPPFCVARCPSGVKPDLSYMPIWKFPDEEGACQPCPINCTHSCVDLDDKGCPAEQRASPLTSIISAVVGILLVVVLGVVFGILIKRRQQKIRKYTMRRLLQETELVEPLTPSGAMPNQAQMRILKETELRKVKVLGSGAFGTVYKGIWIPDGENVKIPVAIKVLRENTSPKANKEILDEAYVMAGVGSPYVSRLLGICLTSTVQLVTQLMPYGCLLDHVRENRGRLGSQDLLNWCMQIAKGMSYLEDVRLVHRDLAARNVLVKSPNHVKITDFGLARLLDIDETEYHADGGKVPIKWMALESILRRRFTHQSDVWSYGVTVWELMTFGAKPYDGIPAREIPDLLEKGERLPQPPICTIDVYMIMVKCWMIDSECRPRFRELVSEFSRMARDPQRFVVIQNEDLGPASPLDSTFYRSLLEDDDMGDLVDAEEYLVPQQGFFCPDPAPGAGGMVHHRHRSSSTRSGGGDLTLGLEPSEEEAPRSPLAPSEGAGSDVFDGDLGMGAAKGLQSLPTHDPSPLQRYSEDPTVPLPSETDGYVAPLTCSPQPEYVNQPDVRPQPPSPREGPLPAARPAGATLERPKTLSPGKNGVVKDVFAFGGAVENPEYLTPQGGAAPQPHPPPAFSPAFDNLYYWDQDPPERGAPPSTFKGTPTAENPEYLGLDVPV
Assay [3] is described as follows: SK-BR-3 cell growth inhibitors, pilot screen, 24 h, human (AID 572;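 active means viability at or below 10% of carrier control in both of two separate runs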;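 further: compound exposure lasted between 18 and 24 h rather than exactly 24 h; 100% = carrier-treated control wells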). Particulars: SK-BR-3 viability, CellTiter-Glo luminescence, at 10 µM, stronger effect = lower value. A general note: In ATP-based viability assays light output follows the ATP content of the culture.
Assay [4] is described as follows: HUVEC growth inhibition – cell-based, human, primary screen (AID 575;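 active means viability at or below 30% in both replicate assays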;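 further: 100% = median of untreated cell wells with 0.1% DMSO on each plate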). The settings on record: HUVEC proliferation, CellTiter-Glo luminescence, 72 h; at 10 µM; stronger effect = lower value.
Assay [5] is described as follows: growth inhibitors of H69AR lung tumor, primary screen, human, duplicate replicates (AID 580).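 Further: 100% = mean luminescence of untreated wells and 0% = no signal.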 Particulars: H69AR lung tumor cells viability, ATP luminescence, 72 h; at 10 µM; stronger effect = lower value.
Assay [6] is described as follows: reversal of MRP1-mediated doxorubicin resistance, pilot screen, H69AR cells, doxorubicin co-treatment (AID 601;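 active means viability loss from added drug above about 55%, and viability with drug at most 40%, in both replicates, limit read from the data, passing the limit was not always enough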). The settings on record: CellTiter-Glo, 72 h, at 10 µM; for differential viability (reversal): stronger effect = higher value.
The nature of assay [7]: 384-well plate pilot, post-Golgi transport modulator project, inhibition of yeast transport mutant growth (AID 636; in the data active means inhibition above about 31%). The settings on record: absorbance 615 nm, about 18 h, stronger effect = higher value.
A short description of assay [8]: growth suppression of yeast trafficking mutant, preliminary HTS, modulators of trafficking downstream of Golgi apparatus project, 1536-format plate, OD 615 nm (AID 637; in the data active means inhibition above about 30%). Particulars: yeast transport mutant growth, absorbance 615 nm, 18 h; stronger effect = higher value.
A short description of assay [9]: OD615 S. cerevisiae growth inhibition, permissive medium, pilot counter-assay, permissive growth control for S. cerevisiae lifespan shortening project (AID 705;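 active means growth inhibition above 25% in both replicates, a cutoff set 3 SD above the mean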). Particulars: OD615, 24 h, at 10 µM, stronger effect = higher value.
Assay [10] in a line: Restrictive medium S. cerevisiae growth inhibition, OD615, pilot screen of yeast lifespan reduction project, restrictive growth control (AID 706;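 active means growth inhibition above a set limit, 3 SD over mean compound inhibition, in both replicates, cut at about 43% in these data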;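 further: modified DeaD lifespan yeast strain shifted to restrictive glucose medium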). Particulars: OD615, 48 h, at 10 µM, stronger effect = higher value.
A short description of assay [11]: viability gain of MRP-1-high H69AR cells under doxorubicin, pilot screen, MRP-1 activator project, CellTiter-Glo, duplicate (AID 807;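 active means viability increase at or above a cutoff of the median across tested compounds plus 3 SD, cut at about 8.5% in these data, passing the limit was not always enough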;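 further: compound pretreatment 18-22 h then 72 h combined with doxorubicin; 0% = doxorubicin alone and 100% = vehicle without doxorubicin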). The settings on record: H69AR viability with doxorubicin, CellTiter-Glo luminescence; at 10 µM; stronger effect = higher value.
A short description of assay [12]: growth suppression of beta-catenin knockout HCT116, pilot screen, human colon tumor cells (AID 823;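 active means cell viability at or below a set limit in both duplicate runs, the limit being the all-compound median minus 4 SD, cut at about 23% in these data, passing the limit was not always enough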;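 further: 0% = wells killed by 20 µM Hyamine and 100% = untreated DMSO cell wells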). The settings on record: CellTiter-Glo, 60 h, at 10 µM, stronger effect = lower value.
Assay [13] in a line: growth suppression of PTEN-deleted HCT116, pilot screen, cell-based, HCT116 clonal line, CellTiter-Glo (AID 824;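 active means viability at or below 27.92% in each of two runs, the all-compound median minus 4 SD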;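 further: 0% = 20 µM Hyamine control and 100% = vehicle cell control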). Particulars: 60 h, at 10 µM, stronger effect = lower value.
Assay [14] is described as follows: inhibitors of the yeast RAM network, pilot screen, dse1pr::URA3 reporter, 5-FOA selection (AID 869;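 active means inhibition over a set limit, the all-compound mean plus 3 SD, in both replicate runs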;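 further: 0% = DMSO wells with no growth and 100% = 10 µM 1-NA-PP1 with full growth; RAM network block rescues cells from 5-FOA so hits raise OD615 growth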). The settings on record: S. cerevisiae dse1pr::URA3 5-FOA growth, OD615, 2 d; at 10 µM; stronger effect = higher value; strain carries analog-sensitive mutant Cbk1 kinase.
A short description of assay [15]: RAM signaling pathway blockade in yeast – S. cerevisiae, Pdr1DBD-CYC8 efflux-inhibited sensitized strain, primary screen (AID 1298;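 active means RAM network inhibition above 8.4% in each of two replicates, 3 SD over the compound average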;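 further: 0% = DMSO untreated cells without growth and 100% = 10 µM 1-NA-PP1 full growth; higher means more yeast growth rescued from 5-FOA killing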). Particulars: S. cerevisiae cbk1-as DSE1-URA3 strain, 5-FOA growth OD615, 2 d; at 50 µM; stronger effect = higher value.
Setting [16] is: H69AR cells + 2 uM doxorubicin, measured here: viability with 2 uM doxorubicin, stronger effect = lower value.
[17] abbreviates: H69AR cells, compound alone cytotoxicity.

As usually defined, the viability is a read-out of living cells in per cent, often relative to untreated cells. As usually defined, the inhibition is the change of the read-out against control, counted positive when it falls.

Inconclusive results are not listed. Activity calls are given as the source filed them.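 How the source made its calls, unless noted: active means viability at or under a set limit in both replicates, limit being median viability minus 3 SD (cut at about 48% in these data, passing the limit was not always enough); inconclusive means at or under the limit in just one replicate; inactive means at or above the limit in both replicates.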

As to `COc1ccc(CNC(=O)c2ccc(CN3CCOCC3)cc2)cc1`, the viability in assay [1] is 116%; in assay [3], 116% (inactive); in [4], 99.8% (inactive); in assay [5], 92.1% (inactive); in assay [6] (setting [16]), 79.6%; in assay [6] (setting [17]), 92.1%. For the same molecule, the viability in assay [12] is 96.4% (inactive); in assay [13], 105% (inactive). Besides, in assay [2], the Her2 level is 93.5% (inactive). Besides, the differential viability (reversal) in assay [6] (H69AR cells + 2 uM doxorubicin) is 12.5% (inactive). In addition, the inhibition is -4% (inactive) in assay [7], 4.52% (inactive) in assay [8] and 1.33% (inactive) in assay [14]. Besides, the growth inhibition was -8.78% (inactive) in assay [9] and -16.6% (inactive) in assay [10]. The viability increase in [11] is -0.28% (inactive). Besides, in assay [15], the RAM network inhibition was 0.16% (inactive).
For `Cc1ccc(C)c(C(=O)CC2(O)C(=O)N(C)c3ccccc32)c1` (stereo not given), the viability in [1] was 112%; in [3], 112% (inactive); in [4] it was 105% (inactive); in assay [5], 92.2% (inactive); in assay [6] (setting [16]) it was 82.1%; in assay [6] (setting [17]) it was 92.2%. Moreover, the viability in [12] is 107% (inactive); in assay [13], 97.2% (inactive). The Her2 level in assay [2] is 113% (inactive). For the same molecule, the differential viability (reversal) in [6] (H69AR cells + 2 uM doxorubicin) was 10.1% (inactive). In addition, the figures for the inhibition in assay [7], in assay [8] and in [14] were -4.68% (inactive), -1.5% (inactive) and 3.41% (inactive), respectively. The growth inhibition in assay [9] was -8.69% (inactive); in assay [10], -12.9% (inactive). The viability increase in [11] was -0.65% (inactive). Besides, the RAM network inhibition in assay [15] was -0.11% (inactive).
As to `CCOC(=O)N1CCC(NC(=O)C2CCN(S(=O)(=O)c3cccc4cccnc34)CC2)CC1`, the viability in assay [1] was 90.5%; in [3], 90.5% (inactive); in [4] it was 97.6% (inactive); in assay [5] it was 94.8% (inactive); in assay [6] (setting [16]), 101%; in assay [6] (setting [17]) it was 94.8%. Besides, the viability in assay [12] is 91.4% (inactive); in assay [13], 92.9% (inactive). Besides, the Her2 level in assay [2] is 97.5% (inactive). Besides, in assay [6] (H69AR cells + 2 uM doxorubicin), the differential viability (reversal) was -6.25% (inactive). The inhibition is -3.07% (inactive) in [7], -3.33% (inactive) in [8] and 1.02% (inactive) in assay [14]. The growth inhibition in [9] is -5.04% (inactive); in [10], 3.31% (inactive). In [11], the viability increase was 0.29% (inactive). Also, the RAM network inhibition in assay [15] is 1.81% (inactive).
Turning to `COc1cc(NC(=O)C2CCCN2S(=O)(=O)c2cccc3cccnc23)cc(OC)c1OC` (stereo not given), the viability is 72% in assay [1]; 72% (inactive) in assay [3]; 87.6% (inactive) in [4]; 82.2% (inactive) in assay [5]; 88.3% in assay [6] (setting [16]); 82.2% in [6] (setting [17]). Moreover, the viability in [12] and in [13] was 79.4% (inactive) each time. Also, the Her2 level in assay [2] was 81% (inactive). The differential viability (reversal) in assay [6] (H69AR cells + 2 uM doxorubicin) is -6.16% (inactive). Further, the inhibition was -1.67% (inactive) in assay [7], 1.5% (inactive) in assay [8] and 0.905% (inactive) in [14]. In addition, the growth inhibition in [9] was 0.6% (inactive); in assay [10] it was -10.7% (inactive). For the same molecule, the viability increase in assay [11] is -5.34% (inactive). In addition, the RAM network inhibition in [15] is 2.32% (inactive).
Regarding `CC(=O)NCCc1nc2ccccc2[nH]1`, the viability in assay [1] was 94%; in assay [3] it was 94% (inactive); in assay [4] it was 91.9% (inactive); in assay [5], 93.7% (inactive); in assay [6] (setting [16]), 94.7%; in assay [6] (setting [17]) it was 93.7%. Further, the viability is 107% (inactive) in [12] and 97% (inactive) in assay [13]. Also, in assay [2], the Her2 level was 104% (inactive). In assay [6] (H69AR cells + 2 uM doxorubicin), the differential viability (reversal) is -1% (inactive). Also, the inhibition was -5.2% (inactive) in assay [7], -2.33% (inactive) in assay [8] and -0.365% (inactive) in [14]. Further, the figures for the growth inhibition in assay [9] and in assay [10] were -3.03% (inactive) and 6.51% (inactive), respectively. Also, the viability increase in assay [11] is -0.62% (inactive). Besides, the RAM network inhibition in assay [15] was 2.3% (inactive).
